An excerpt weighted towards active compounds, which were near 4.5% of everything screened.
CSC inhib = cancer stem cell viability inhibitors, primary screen, luminescence; cancer stem cell-like cells viability; actives 1.1% (n = 300,000); inhibition, % at 7.5 µM; in the data active = inhibition above about 75%; tested in HMLE shEcad cells
Jurkat NFkB inh = inhibitors of induced NF-kB luciferase reporter, primary screen, TCR NF-kB activation inhibitor project, cell-based, luminescence, uHTS. actives 0.53% (n = 330,000). AID 435003, 2010. Jurkat, PMA/ionomycin-induced NF-kB luciferase reporter. inhibition, % at 4 µM; in the data active = inhibition above about 50%
697 NFkB inh = inhibitors of PMA/ionomycin-induced NF-kB reporter, 697 cells, primary screen, B-cell NF-kB inhibitor project, cell-based, luminescence, uHTS | actives 0.33% (n = 330,000) | 697 B-cell NF-kB luciferase reporter, 16 h | inhibition, % at 4 µM; in the data active = inhibition above about 35%
Beta cell apopt = inhibitors of cytokine-induced beta cell apoptosis, primary screen, luminescence. INS-1E cytokine-induced death, ATP luminescence, 48 h; percent of positive-control rescue, neutral wells zero. protection from apoptosis, % (no concentration beside the values). actives 0.8% (n = 300,000);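 active = Every replicate reaches about 75%, or at least half do and their mean reaches it too, limit read from the data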;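 note: higher means more ATP so stronger rescue from cytokine killing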
Mdm2-MdmX inh = inhibitors of human Mdm2-MdmX association, primary screen, cell-based, luminescence, split luciferase, SaOS-2, uHTS | SaOS-2 split-luciferase Mdm2/MdmX complementation | inhibition, % at 8 µM | actives 3% (n = 330,000) | AID 485346, 2010;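 active = inhibition of at least 50% at 8 µM in the primary screen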
Target sequence (O15151 whole entry, looked up): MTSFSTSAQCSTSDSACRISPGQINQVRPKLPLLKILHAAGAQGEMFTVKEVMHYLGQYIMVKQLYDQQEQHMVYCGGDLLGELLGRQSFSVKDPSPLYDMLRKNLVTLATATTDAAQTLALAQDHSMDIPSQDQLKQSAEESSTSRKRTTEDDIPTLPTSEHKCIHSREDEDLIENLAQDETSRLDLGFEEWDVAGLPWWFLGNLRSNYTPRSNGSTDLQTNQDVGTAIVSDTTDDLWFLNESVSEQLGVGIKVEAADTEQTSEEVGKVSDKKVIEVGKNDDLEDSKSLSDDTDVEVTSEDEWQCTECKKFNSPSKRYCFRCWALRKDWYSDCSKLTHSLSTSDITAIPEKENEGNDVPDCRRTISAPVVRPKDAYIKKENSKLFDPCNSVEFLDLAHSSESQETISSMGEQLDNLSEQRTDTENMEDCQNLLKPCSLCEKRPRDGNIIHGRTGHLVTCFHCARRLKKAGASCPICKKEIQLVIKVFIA
Target sequence (Q00987 whole entry, looked up): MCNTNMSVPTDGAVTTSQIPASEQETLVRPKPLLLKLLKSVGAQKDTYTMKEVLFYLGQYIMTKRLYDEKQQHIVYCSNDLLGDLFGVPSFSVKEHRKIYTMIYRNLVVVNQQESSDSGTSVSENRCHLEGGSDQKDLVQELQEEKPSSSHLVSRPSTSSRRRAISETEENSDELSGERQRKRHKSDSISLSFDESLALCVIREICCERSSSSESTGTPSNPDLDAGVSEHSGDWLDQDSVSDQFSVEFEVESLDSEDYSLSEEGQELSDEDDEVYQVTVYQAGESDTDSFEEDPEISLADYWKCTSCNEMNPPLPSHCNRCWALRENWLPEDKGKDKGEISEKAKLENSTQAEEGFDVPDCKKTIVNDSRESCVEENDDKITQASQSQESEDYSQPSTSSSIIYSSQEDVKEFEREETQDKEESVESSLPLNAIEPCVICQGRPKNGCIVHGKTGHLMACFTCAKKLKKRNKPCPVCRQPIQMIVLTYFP
Gli-Sufu block = Gli-Sufu pathway antagonists, primary screen, luciferase luminescence, Sufu-KO-LIGHT cells, uHTS. actives 0.74% (n = 340,000). AID 588413, 2011. Sufu-KO-LIGHT fibroblasts, Gli luciferase reporter luminescence. inhibition, % at 5 µM;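 active = inhibition above about 55%, limit read from the data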
697 NFkB conf = PMA/ionomycin-induced NF-kB reporter inhibitors, 697 retest, confirmation, B-cell NF-kB inhibitor project, cell-based, luminescence, single concentration; 697 B-cell NF-kB luciferase, 16 h; inhibition, % at 4 µM; shares compounds with 697 NFkB inh; AID 449746, 2010; actives 35% (n = 2,000); in the data active = inhibition mostly above about 28%, no sharp cut-off; inactive = mostly below about 22%
Mdm2-MdmX conf = Mdm2-MdmX complex disruptors, retested hits, confirmation, luminescence, single concentration | shares compounds with Mdm2-MdmX inh | Mdm2-MdmX binding, luminescent assay | inhibition, % at 8 µM | actives 55% (n = 10,000); in the data active = inhibition above about 40%
FLuc counter = full-length luciferase signal inhibition, confirmation, counter-screen for Mdm2/MdmX interaction inhibitor project, cell-based, single concentration, SaOS-2 | shares compounds with Mdm2-MdmX inh | SaOS-2 full-length luciferase counterscreen, luminescence | inhibition, % at 8 µM | actives 77% (n = 6,200);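 active = mean inhibition at 8 µM reaching about 37%, which flags the compound as non-specific, limit read from the data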;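 note: p53-null SaOS-2 cells with luciferase driven by a doxycycline-inducible promoter; compound on cells about two nights before reading with doxycycline added after day one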
A number is an active result.

`CC(Oc1ccccc1F)c1nnc(SCC(=O)Nc2ccc(N3CCOCC3)cc2)o1` (stereo not drawn) gave Jurkat NFkB inh inactive, 697 NFkB inh inactive, Beta cell apopt inactive, Mdm2-MdmX inh inactive and Gli-Sufu block inactive.
O=C(Nc1ccn(Cc2c(F)c(F)cc(F)c2F)n1)c1ccc(COc2ccccc2Cl)cc1 was read as CSC inhib inactive, Jurkat NFkB inh inactive, 697 NFkB inh inactive, Beta cell apopt inactive, Mdm2-MdmX inh inactive and Gli-Sufu block inactive.
For O=C1NC(c2cc(Cl)cc([N+](=O)[O-])c2O)Nc2ccccc21 (stereo not drawn) the results were CSC inhib inactive, Jurkat NFkB inh inactive, 697 NFkB inh 36, Beta cell apopt inactive, Mdm2-MdmX inh inactive, Gli-Sufu block inactive and 697 NFkB conf inactive.
CC(=O)C(C)n1c(CN(C)Cc2ccccc2)nc2c1c(=O)n(C)c(=O)n2C (stereo not drawn) was read as CSC inhib inactive, Jurkat NFkB inh inactive, 697 NFkB inh inactive, Beta cell apopt inactive, Mdm2-MdmX inh inactive and Gli-Sufu block inactive.
For CC(C)n1ncc2c(C(=O)Nc3cccc(C#N)c3)cc(C3CC3)nc21 the results were CSC inhib inactive, Jurkat NFkB inh inactive, 697 NFkB inh inactive, Beta cell apopt inactive, Mdm2-MdmX inh inactive and Gli-Sufu block inactive.
Screening CN(C)S(=O)(=O)c1ccc(SCC(=O)Nc2cccc(S(=O)(=O)N3CCCC3)c2)nc1 returned Gli-Sufu block inactive.
For C(=N\Nc1ccccc1)/c1nc2ccccc2s1 the results were CSC inhib inactive, Jurkat NFkB inh inactive, 697 NFkB inh inactive, Beta cell apopt inactive, Mdm2-MdmX inh inactive, Gli-Sufu block inactive and 697 NFkB conf inactive.
For O=C1CC(NC(=O)C(F)(F)F)=NN1c1ccccc1 the results were CSC inhib inactive, Jurkat NFkB inh inactive, 697 NFkB inh inactive, Beta cell apopt inactive, Mdm2-MdmX inh inactive and Gli-Sufu block inactive.
Screening CC(=O)/C(C#N)=C1\NC(=O)C(Cc2ccccc2C)S1 (stereo not drawn) returned CSC inhib inactive, Jurkat NFkB inh inactive, 697 NFkB inh inactive, Beta cell apopt inactive, Mdm2-MdmX inh 83, Gli-Sufu block inactive, 697 NFkB conf inactive, Mdm2-MdmX conf 70 and FLuc counter 41.
Screening O=C(O)c1cc(NS(=O)(=O)c2ccc(F)cc2)cc(NS(=O)(=O)c2ccc(F)cc2)c1 returned CSC inhib inactive, Jurkat NFkB inh inactive, 697 NFkB inh inactive, Beta cell apopt inactive, Mdm2-MdmX inh inactive and Gli-Sufu block inactive.
For CCOC(=O)c1cnc(Nc2nc3ccccc3o2)nc1C the results were CSC inhib inactive, Jurkat NFkB inh inactive, 697 NFkB inh inactive, Beta cell apopt inactive, Mdm2-MdmX inh 57, Gli-Sufu block inactive, Mdm2-MdmX conf 58 and FLuc counter 44.
c1ccc2sc(Nc3nc4cc5c(cc4s3)OCO5)nc2c1 was read as CSC inhib inactive, Jurkat NFkB inh inactive, 697 NFkB inh inactive, Beta cell apopt inactive, Mdm2-MdmX inh inactive, Gli-Sufu block inactive and 697 NFkB conf inactive.
Screening O=C(Cc1n[nH]c(=O)c2ccccc12)OCc1c(Cl)cccc1Cl returned CSC inhib inactive, Jurkat NFkB inh inactive, 697 NFkB inh inactive, Beta cell apopt inactive, Mdm2-MdmX inh 57, Gli-Sufu block inactive, 697 NFkB conf inactive, Mdm2-MdmX conf 55 and FLuc counter 62.
CCC(=O)N(NC1=NS(=O)(=O)c2ccccc21)S(=O)(=O)c1ccc(C)cc1 was read as CSC inhib inactive, Jurkat NFkB inh inactive, 697 NFkB inh inactive, Beta cell apopt inactive, Mdm2-MdmX inh inactive and Gli-Sufu block inactive.
CN(CC(=O)Nc1ccccc1C(=O)NC1CC1)Cc1ccco1 was read as CSC inhib inactive, Jurkat NFkB inh inactive, 697 NFkB inh inactive, Beta cell apopt inactive, Mdm2-MdmX inh inactive and Gli-Sufu block inactive.
N/C(=N\OC(=O)c1ccc(Cl)cc1Cl)c1ccc(Cl)cc1 was read as CSC inhib inactive, Jurkat NFkB inh inactive, 697 NFkB inh inactive, Beta cell apopt inactive, Mdm2-MdmX inh 53, Gli-Sufu block inactive, 697 NFkB conf inactive, Mdm2-MdmX conf 50 and FLuc counter 146.
`COc1ccc(OC)c(C2CC(=O)Nc3cc(OC)c(OC)c(OC)c32)c1` (stereo not drawn) gave CSC inhib inactive, Jurkat NFkB inh inactive, 697 NFkB inh 35, Beta cell apopt inactive, Mdm2-MdmX inh 56, Gli-Sufu block inactive, 697 NFkB conf 43 and Mdm2-MdmX conf inactive.
For Cc1ccc(-c2nc(N)n(C(=O)c3ccco3)n2)cc1 the results were CSC inhib inactive, Jurkat NFkB inh inactive, 697 NFkB inh 36, Beta cell apopt inactive, Mdm2-MdmX inh inactive, Gli-Sufu block inactive and 697 NFkB conf inactive.
Screening CCOC(=O)C1(C)C=C(Nc2ccc(NC(C)=O)cc2)C(=O)N1c1ccc(NC(C)=O)cc1 (stereo not drawn) returned CSC inhib inactive, Jurkat NFkB inh inactive, 697 NFkB inh inactive, Beta cell apopt inactive, Mdm2-MdmX inh inactive and Gli-Sufu block inactive.
Oc1cc(O)cc(-c2cc3ccc(O)cc3o2)c1 was read as CSC inhib inactive, Jurkat NFkB inh inactive, 697 NFkB inh 38, Beta cell apopt inactive, Mdm2-MdmX inh inactive, Gli-Sufu block inactive and 697 NFkB conf 35.
Screening COc1cc2cc(C(=O)Nc3ccc4c(c3)OCCO4)[nH]c2cc1OC returned CSC inhib inactive, Jurkat NFkB inh inactive, 697 NFkB inh inactive, Beta cell apopt inactive, Mdm2-MdmX inh 65, Gli-Sufu block inactive, Mdm2-MdmX conf 48 and FLuc counter 71.
CC(C)Cc1nnc(NC(=O)CCC(=O)NC2CC2)s1 was read as CSC inhib inactive, Jurkat NFkB inh inactive, 697 NFkB inh inactive, Beta cell apopt inactive, Mdm2-MdmX inh inactive and Gli-Sufu block inactive.
